Compound activity from PubChem.
Pemphigus Ab inh = human desmoglein-3 autoantibody binding inhibition | P32926 | DSG3-coupled beads, scFv-anti-DSG3-GFP binding, flow cytometry; stronger effect = lower value | binding (percent of control), % at 10 µM | hit rate 0.48% among 310,000 | AID 588358;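 active means binding more than 3 SD below its plate's average and above zero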;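 further: hits lower antibody fragment binding to DSG3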
Target sequence (P32926 whole entry, looked up, the tested form may be a part): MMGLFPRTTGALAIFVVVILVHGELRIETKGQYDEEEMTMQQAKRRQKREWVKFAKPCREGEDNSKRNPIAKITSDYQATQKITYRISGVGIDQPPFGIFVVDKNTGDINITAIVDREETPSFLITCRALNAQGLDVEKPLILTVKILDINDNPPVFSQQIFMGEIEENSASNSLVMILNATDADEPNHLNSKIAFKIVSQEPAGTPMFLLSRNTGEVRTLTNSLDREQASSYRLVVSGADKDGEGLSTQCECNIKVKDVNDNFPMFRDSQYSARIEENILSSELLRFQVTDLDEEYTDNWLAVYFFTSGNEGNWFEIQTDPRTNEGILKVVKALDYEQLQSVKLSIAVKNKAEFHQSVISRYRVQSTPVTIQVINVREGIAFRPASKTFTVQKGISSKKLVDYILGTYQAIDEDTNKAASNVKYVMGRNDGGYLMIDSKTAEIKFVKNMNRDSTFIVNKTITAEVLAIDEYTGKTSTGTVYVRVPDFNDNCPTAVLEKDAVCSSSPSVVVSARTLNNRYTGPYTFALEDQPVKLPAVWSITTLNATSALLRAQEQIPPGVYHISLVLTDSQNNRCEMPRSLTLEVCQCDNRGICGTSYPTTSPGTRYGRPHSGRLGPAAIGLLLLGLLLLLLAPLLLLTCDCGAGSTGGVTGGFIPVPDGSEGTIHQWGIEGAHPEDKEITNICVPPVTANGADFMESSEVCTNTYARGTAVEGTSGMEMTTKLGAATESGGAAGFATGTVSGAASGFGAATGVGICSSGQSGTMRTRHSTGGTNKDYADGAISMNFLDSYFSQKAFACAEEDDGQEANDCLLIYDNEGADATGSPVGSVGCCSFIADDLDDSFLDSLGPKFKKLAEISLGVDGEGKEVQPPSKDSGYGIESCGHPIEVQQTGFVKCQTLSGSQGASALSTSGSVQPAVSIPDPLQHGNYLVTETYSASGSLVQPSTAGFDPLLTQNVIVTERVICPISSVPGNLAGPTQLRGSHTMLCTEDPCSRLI
DAGLB inh = diacylglycerol lipase beta (human) inhibition; inhibition, % at 5.17 µM; hit rate 0.059% among 340,000; HEK293T DAGLB membrane lysate, EnzChek fluorogenic substrate; AID 504411; in the data active means inhibition above about 34%
bovine MsrA act = bovine methionine sulfoxide reductase A activation | hit rate 0.3% among 360,000 | activation, % at 10.6 µM | purified bovine MsrA, absorbance read-out; in the data active means activation above about 7.5%
NadD block = inhibitors of Staphylococcus aureus NadD | hit rate 0.78% among 360,000 | AID 602399 | purified NadD enzyme, colorimetric absorbance read-out | inhibition, % at 20 µM; in the data active means inhibition above about 26%
MsrA inh = bovine MsrA inhibition | purified bovine MsrA, absorbance read-out | inhibition, % at 15.5 µM | hit rate 0.75% among 360,000; in the data active means inhibition above about 4.5%
rCAG binder = binds r(CAG) RNA repeats. inhibition, % at 3 µM. r(CAG) RNA repeat, TO-PRO-1 dye displacement fluorescence. hit rate 1.3% among 370,000. AID 651821;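 active means inhibition above the plate cutoff, the mean of all test compounds on that plate plus 3 SD, cut at about 35% in these data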;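 further: higher means more dye released from RNA so lower well fluorescence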
Hits are given with their value; n = inactive; x = not tested or not shown; ! = not confirmed by another sample. This is a sample that favours compounds with a hit; in the whole collection about 3.2% have one here.

SMILES	Pemphigus Ab inh	DAGLB inh	bovine MsrA act	NadD block	MsrA inh	rCAG binder
Oc1c(Br)cc(Br)cc1CNc1cccc2cccnc12	n	n	n	57	n	n
O=C(N/N=C/CCc1ccccc1)c1ccc(CN2c3cccc4cccc(c34)S2(=O)=O)cc1	n	n	n	n	n	n
Cc1cc(C)cc(C(=O)OCCN(C)C2CN(Cc3cn(Cc4ccccc4C(F)(F)F)nn3)S(=O)(=O)C2)c1 (stereo not drawn)	x	x	x	x	x	n
N=C(N)c1ccc(N=Nc2c(O)ccc3c2[nH]c2ccccc23)cc1	69	n	n	42	n	n
CC(=O)c1cccc(NC(=O)c2cccc3c(-c4cccnc4)coc23)c1	x	x	n	n	n	n
Cn1c(=O)n(C)c2cc(/C=N/NC(=O)c3ccc(Cl)cc3Cl)ccc21	x	n	n	n	n	n
CC(C)[N+]1=C2C=CC=CC=C2SC12C([N+](=O)[O-])=CC(=[N+]([O-])[O-])C=C2[N+](=O)[O-] (stereo not drawn)	66	n	n	n	n	n
CCCC(NC(=O)CCc1c(C)c2cc3c4c(oc3c(C)c2oc1=O)CCCC4)C(=O)O (stereo not drawn)	n	n	n	n	n	36
COc1ccc(NS(=O)(=O)c2cccc(C(=O)N/N=C(\C)c3ccc(-n4ccnc4)cc3)c2)cc1	n	n	n	n	n	n
COc1ccc(CNC(=O)c2c(O)c3cc(OC)c(OC)cc3[nH]c2=O)cc1OC	79	n	n	n	n	n
CC(C)(C)OC(=O)N1CCCC(C(=O)Nc2cccc(C(=O)NCc3ccccc3)c2)C1 (stereo not drawn)	n	n	n	n	n	n
CCOC(=O)c1ccc(Nc2ccc(-c3ccc(OC)c(OC)c3)nn2)cc1	86	n	n	n	n	n
CCCCNC(=O)C1(C)CCCCN1C(=O)c1ccc2ccccc2n1 (stereo not drawn)	x	x	n	n	n	n
CC(=O)N1CCc2cc(S(=O)(=O)CCC(=O)Nc3ccccc3F)ccc21	n	n	n	n	n	n
CCCCC(=O)Nc1ccc(C(=O)NCC2COc3ccccc3O2)cc1 (stereo not drawn)	x	x	x	x	x	n
Cc1ccc2nc(SCc3ccccc3)c(C=O)c(=O)n2c1	52.6	n	n	n	n	n
O=C(Nc1ccc(Nc2ccccc2)cc1)c1ccc(Br)cc1	95	n	n	n	n	n
Cc1ccc(F)c(S(=O)(=O)NC(=O)C2(C)CCN2C(=O)Cc2ccc(C(C)(C)C)cc2)c1 (stereo not drawn)	x	x	n	n	n	n
COc1ccc(C2=Nn3c(nnc3-c3ccccc3Cl)SC2)cc1OC1CCOC1 (stereo not drawn)	74	n	n	n	n	n
CCOC(=O)c1ccc(NC(=S)NCCc2ccc(OC)c(OC)c2)cc1	x	n	n	n	n	n
CCOc1ccccc1C(O)C1=CC(=O)c2ccccc2C1=O (stereo not drawn)	n	n	n	n	n	38
CC(C)C[C@H]1CN(CCCC[C@H]2CNC(=O)C(=O)N2CCC2CCCCC2)C(=O)C(=O)N1CCC1CCCCC1	x	x	n	n	n	n
COc1ccc(/C=N/Nc2ncc(Br)cn2)c(OC)c1	66	n	n	n	n	n
COc1cc(/C=C(\C(=O)O)c2ccc(S(=O)(=O)N3CCCC3)s2)cc(OC)c1	n	n	n	n	n	n
CC(C)NC(=O)C1(C)CCN1C(=O)c1ccccc1F (stereo not drawn)	x	x	n	n	n	n
SMILES	Pemphigus Ab inh	DAGLB inh	bovine MsrA act	NadD block	MsrA inh	rCAG binder
CC(C)(C)c1ccc(C(=O)N2CCC2(C)C(=O)Nc2ccc3nc[nH]c3c2)cc1 (stereo not drawn)	x	x	n	n	x	x
CC(=O)N1CCC(C(=O)N2c3ccccc3N=C(c3ccc(C(F)(F)F)cc3)C2C(=O)NC(C)C)CC1 (stereo not drawn)	x	x	x	x	n	n
O=C(c1ccccc1)n1c2ccccc2c(=O)n1-c1ccccc1CCl	x	x	n	n	x	x
Cc1cc(C)cc(-n2c(C)cc(/C=C3\C(=N)N4N=C(CC(C)C)SC4=NC3=O)c2C)c1	n	n	n	34.6	n	n
CN(Cc1ccccc1)C(=O)c1cccc(NC(=O)Cc2ccc(NC(=O)C3CCN(C(=O)C4CCC4)CC3)cc2)c1	n	n	n	n	n	n
Cc1ccc(CN2C(=O)c3ccccc3C2c2nnnn2-c2c(C)cccc2C)cc1 (stereo not drawn)	x	x	n	n	n	n
CCc1ccc(NC(=O)N2CCCCCC2)cc1	n	n	n	n	n	n
CN(C)S(=O)(=O)n1cc(/C=C(\NC(=O)c2ccccc2F)C(=O)N2CCOCC2)c2ccccc21	17.8	n	n	n	n	n
CCCCn1c(SCC(=O)N(CC)C2CCS(=O)(=O)C2)nc2cc(S(N)(=O)=O)ccc21 (stereo not drawn)	16.2	n	n	n	n	n
CC1COc2c(N3CCN(C)CC3)c(F)cc3c(=O)c(C(=O)O)cn1c23 (stereo not drawn)	n	n	8.8	n	n	n
COc1cccc2sc(Nc3nc(-c4ccccn4)cs3)nc12	n	n	n	34.8	x	x
COc1ccc(-c2ccc(C(=O)NCc3ccc(N4CCN(C)CC4)cc3)c3occc23)c(C)c1	x	x	n	n	n	n
CC(C)[C@H](NC(=O)N1CCOCC1)C(=O)N1CCC[C@H]1C(=O)NCc1ccccc1	x	x	x	x	n	n
O=S1(=O)c2ccccc2-c2c(nnn2Cc2ccccc2)CN1C1CC1	x	x	x	x	x	n
CCCNC(=O)C1(C)CCCN(C(=O)COc2ccc(C(C)(C)C)cc2)C1 (stereo not drawn)	x	x	n	n	n	n
CC1CC(C)CN(c2ncc3c(n2)CC(c2ccccc2)CC3=O)C1 (stereo not drawn)	72	n	n	n	n	n
O=C(Cn1ncc2c(=O)oc3ccccc3c21)NCC1COc2ccccc2O1 (stereo not drawn)	88	n	n	n	n	n
COc1ccc([C@H]2OC(=O)C[C@@H]2C(=O)N2CCN(c3ccccc3F)CC2)cc1OC	x	x	x	x	x	n
Cc1nc2c(-c3ccccc3)c[nH]n2c(=O)c1Cc1ccccc1	64	n	n	n	n	n
NS(=O)(=O)c1ccc(NC(=S)N2CCN(c3ccc(Cl)c(Cl)c3)CC2)cc1	53	n	n	n	n	n
O=[N+]([O-])c1ccc(S(=O)(=O)Nc2ccc(-c3csc(-c4ccccc4)n3)cc2)cc1	x	x	x	x	n	79
O=C(Nc1nnc(SCc2ccccc2)s1)c1cccs1	n	n	n	n	n	n
O=C(Nc1ccc(S(=O)(=O)Nc2nccs2)cc1)C1CC(=O)N(c2ccccc2)C1 (stereo not drawn)	n	n	n	n	x	x
COc1ccc(N(CC(C)C)S(=O)(=O)c2nnc(NC(=O)c3ccco3)s2)cc1	x	n	n	n	5.3	76
C/C(N)=C(/C#N)C(=O)CSc1nnc(-c2ccc(OC(F)F)cc2)o1	80!	n	n	n	n	n
CCCc1cc(CN2CCOCC2)c(O)c(CN2CCOCC2)c1O	x	n	n	n	n	n
COC(=O)[C@]1(C)N[C@H](CN(C)C(=O)Nc2ccc(OC)cc2)[C@@H]2C(=O)N(C)C(=O)[C@@H]21	80	n	n	n	n	n
CCCCN(CCCC)C(=O)c1cc(Cl)ccc1[N+](=O)[O-]	-27.2	n	n	n	n	n
CC[C@@H]1C=C(C(=O)O)[C@H](c2ccc(Cl)cc2)N1S(=O)(=O)c1ccc(C)cc1	n	n	n	n	n	n
Cc1cccc(C2=NN(c3ccccc3)[C@@H](C(=O)N3CCOC3=O)[C@@H]2c2ccc([N+](=O)[O-])cc2)c1	n	n	n	n	5.5	n
